IL-1B inflam inh: blocks inflammasome-driven IL-1 beta release | THP-1 LPS/ATP IL-1B secretion, AlphaLISA, 16 h; hits give low values | activity change, % at 57.5 µM | hit rate 4.7% among 360,000; in the data active = activity change below about -50%; inconclusive = mostly about -30% to -49%; note: % is set by controls: 0 for no effect and ±100 for the full control effect
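Secreted IL-1B measured by AlphaLISA bead assay after 16 h compound exposure of THP-1 cells; compounds (final up to 57.5 uM) added 1 h before LPS (250 ng/mL) and ATP (1.25 mM) stimulation; lower signal means less secretion.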
TDP1 inh: inhibitors of human tyrosyl-DNA phosphodiesterase TDP1; recombinant TDP1, AlphaScreen DNA substrate cleavage; Potency, µM (doses to about 130 µM), for the others: at the highest dose activity change, negative = inhibition, hits mostly inhibitors; AID 485290; hit rate 0.28% among 350,000; note: potency is the fitted concentration of half-maximal effect; % is set by controls: 0 for no effect and ±100 for the full control effect; nearly all actives have a fitted effect of over 40% in size
Target sequence (Q9NUW8 whole entry, looked up): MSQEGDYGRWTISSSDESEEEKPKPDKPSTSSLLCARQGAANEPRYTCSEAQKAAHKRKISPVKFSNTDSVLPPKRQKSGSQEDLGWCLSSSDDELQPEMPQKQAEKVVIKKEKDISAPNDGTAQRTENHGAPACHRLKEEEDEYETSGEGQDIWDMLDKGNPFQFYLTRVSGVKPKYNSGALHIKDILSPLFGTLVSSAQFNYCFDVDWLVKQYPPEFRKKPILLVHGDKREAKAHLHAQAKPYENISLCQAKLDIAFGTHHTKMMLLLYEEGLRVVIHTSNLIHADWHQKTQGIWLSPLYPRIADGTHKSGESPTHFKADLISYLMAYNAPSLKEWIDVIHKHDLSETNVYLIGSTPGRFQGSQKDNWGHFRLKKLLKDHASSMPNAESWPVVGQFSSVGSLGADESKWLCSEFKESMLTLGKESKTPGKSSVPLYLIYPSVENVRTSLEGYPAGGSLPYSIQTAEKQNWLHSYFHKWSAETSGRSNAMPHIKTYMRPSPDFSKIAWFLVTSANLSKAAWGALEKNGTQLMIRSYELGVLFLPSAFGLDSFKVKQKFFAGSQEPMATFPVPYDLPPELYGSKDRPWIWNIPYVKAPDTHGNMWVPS
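Enzyme-compound mixtures sat 15 min at room temperature, followed by a 5 min reaction with 15 nM final substrate and 10 min with AlphaScreen beads. Recombinant human Tdp1 was used at 1 nM final.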
HepG2 viability: kills HepG2 cells in TGF-b inhibitor counter-screen; hit rate 0.76% among 410,000; Potency, µM (series often up to 46.1 µM), for the others: top-dose activity change, negative = cytotoxicity, most hits filed as cytotoxic; HepG2 CAGA-GFP viability, ATP luminescence, 18 h; note: potency is the fitted concentration of half-maximal effect
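CellTiter-Glo luminescence gave cytotoxicity after 18 hours at 37 degrees C. The cells were HepG2 CAGA-GFP in 1% FBS DMEM, stimulated with 500 pg/mL TGF-beta after compound addition. %Activity was normalised to no-cell wells (complete cell-killing) and DMSO (no toxicity), and curves were fitted and classified.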
DT40 TDP1 CPT: DT40-hTDP1 cell growth loss with CPT; chicken DT40 Tdp1-/-;hTDP1 cells + 20 nM CPT, ATP luminescence, 48 h; Potency, µM (titrated, usually from 46.2 µM), without a hit: top-dose activity change, negative = growth inhibition, usual class: inhibitors; hit rate 12% among 420,000; note: potency is the fitted concentration of half-maximal effect; % is set by controls: 0 for no effect and ±100 for the full control effect; nearly all actives have a fitted effect of over 55% in size
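Cell growth measured by CellTiter-Glo luminescence after a minimum 48 h, 37 C compound exposure with 20 nM CPT in Tdp1-knockout DT40 cells stably expressing hTDP1, seeded 400/well; qHTS titration format.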
TGFb inhibitor: blocks TGF-b signaling; HepG2 CAGA-GFP TGF-b/SMAD3 reporter, GFP fluorescence, 18 h; TGF-beta stimulated, 500 pg/mL final; hit rate 1.2% among 410,000; AID 588855; Potency, µM (highest dose often 46.1 µM), for inactives: at the top dose activity, negative = inhibition, actives largely listed as inhibitors; note: potency is the fitted concentration of half-maximal effect; % is set by controls: 0 for no effect and ±100 for the full control effect; nearly all actives have a fitted effect of over 65% in size
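TGF-beta reporter screen: HEPG2 CAGA-GFP, 1% FBS, 500 pg/mL TGF-beta final, 18 h; per-cell GFP summed per well; curves fitted and categorized by class.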
DT40 TDP1 no CPT: qHTS for Inhibitors of human tyrosyl-DNA phosphodiesterase 1 (TDP1): qHTS in cells in absence of CPT; DT40 Tdp1-/- hTDP1 cells, no CPT, ATP luminescence, 48 h; Potency, µM (doses to about 46.2 µM), without a hit: top-dose activity change, negative = growth inhibition, most hits filed as inhibitors; hit rate 15% among 420,000; AID 686978, 2013; note: potency is the fitted concentration of half-maximal effect; % is set by controls: 0 for no effect and ±100 for the full control effect; nearly all actives have a fitted effect of over 55% in size
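Seeded 400 DT40-hTDP1 cells/well (vehicle DMSO, no 20 nM CPT); pinned compounds; ≥48 hr at 37 °C; CellTiter-Glo luminescence as viability measure.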
The depositor's hits bear a star; ? = inconclusive; · = no result given; [ ] = another dose, or the depositor's remark. An excerpt weighted towards active compounds, which were near 18% of everything screened. Unless noted, calls come from the whole dose curve; as a rule, active = well fitted curve in the direction sought with a large enough effect; inconclusive = small, poorly fitted or top-dose-only effect, or another doubt; inactive = no such curve, though single readings can be large; an effect the other way counts as inactive or inconclusive.

SMILES	IL-1B inflam inh	TDP1 inh	HepG2 viability	DT40 TDP1 CPT	TGFb inhibitor	DT40 TDP1 no CPT
O=C(COC(=O)c1ccccc1Cl)NCc1cccs1	7	·	4%	-4%	16%	0%
Cc1ccc(OC(C)C(=O)N(C)Cc2ccccc2)c([N+](=O)[O-])n1 (configuration not stated)	23	5%	0%	-7%	0%	8%
Cn1c(=O)c2c(-c3ccccc3)n(N3CCOCC3)cc2n(C)c1=O	-5	-11%	-32%	?	16%	?
Cc1cnc(-n2ncc(C(=O)NCC3CCCN(C)C3)c2C)nc1-c1cccs1 (configuration not stated)	·	·	·	-11%[9.04 µM]	·	-13%
Cc1cccc([C@@H]2C[C@H]3CN(Cc4cccc(Cl)c4)C(=O)[C@]34CCCN24)n1	-14	·	-18%	?	-10%	?
CCN(CC)CCn1c(=N)n(CCO)c2ccccc21	-1	5%	9%	-17%	0%	-13%
COc1ccc(/C=N/NC(=O)c2c(C)nc3ccc(Br)cn23)cc1OC	46	-3%	-3%	8.2µM*	14%	7.3µM*
O=C(Nc1nc(-c2ccccc2)cs1)C1CCCCN1S(=O)(=O)c1ccccc1 (configuration not stated)	-8	10%	-40%	26µM*	?	23µM*
O=C(Cn1ncn2c(cc3ccccc32)c1=O)NCCCc1ccccc1	0	3%	-8%	-15%	0%	-8%
COC(=O)c1ccc(C23CC4(C2)[C@H](CN(C)[C@@H]4c2ccccc2)C3c2ccc(C(F)(F)F)cc2)cc1 (some centres not stated)	17	11%	-3%	?	1%	?
CCn1nnc(-c2ccccc2NC(=O)c2cc(OC)cc(OC)c2)n1	-9	4%	-2%	?	16%	?
CCOC(=O)C1=c2s/c(=C\c3cccnc3)c(=O)n2C(N)=C(C(=O)OC)C1c1cccnc1 (configuration not stated)	11	7%	-7%	23µM*	-4%	15µM*
CCN(CC)CCOc1ccc2nc(N(C)C)sc2c1	21	-15%	-6%	?	-1%	?
CCn1c(=NC(=O)c2ccc(S(=O)(=O)N3CCCCC3)cc2)sc2cccc(OC)c21	·	-1%	-5%	2.6µM*	2%	1.5µM*
Cc1ccc(-c2onc(C)c2C)cc1S(=O)(=O)N1CCC(C)CC1	·	-8%	-21%	21µM*	?	?
Cc1ccc(-c2csc(NC(=O)C[n+]3cc(-c4ccc(C)cc4)n4c3CCC4)n2)cc1	-94*	3%	-2%	5.8µM*	?	9.2µM*
O=C1Nc2cc(C(=O)NCCCN3CCCC3)ccc2S/C1=C/c1cccc(Cl)c1	-4	·	16µM*	6.5µM*	?	?
O=C(N/N=C/c1cccnc1)c1cccc(Cl)c1	1	·	-11%	8%	23%	-12%
CC(C)c1ccc(-c2nn(-c3ccccc3)cc2C(=O)NCC2CCCO2)cc1 (configuration not stated)	-80*	-8%	-8%	-104%	-8%	?
CC(=O)NC(c1cccc([N+](=O)[O-])c1)c1ccc2cccnc2c1O (configuration not stated)	189	5%	-20%	2.6µM*	?	1µM*
Cc1nn(C)c(Oc2ccccc2)c1CCNS(=O)(=O)c1ccccc1	58	6%	-2%	?	5%	?
COC(=O)c1cc(=O)n(Cc2ccco2)c(=Nc2ccc(F)cc2)s1	-18	·	-76%	21µM*	?	?
COc1ccc(-c2nsc(NC(=O)COc3ccccc3OC)n2)cc1	·	5%	-10%	-16%	-6%	-27%
CCc1nnc(SC(CC)C(=O)Nc2cc(C)ccc2C)c2cc3occc3n12 (configuration not stated)	·	-13%	-2%	18µM*	0%	15µM*
Oc1ccccc1-c1nc(NC2CCCC2)c2ccccc2n1	-12	·	-54%	2%	?	-24%
SMILES	IL-1B inflam inh	TDP1 inh	HepG2 viability	DT40 TDP1 CPT	TGFb inhibitor	DT40 TDP1 no CPT
CCc1nnc(NC(=O)c2cccc(S(=O)(=O)N3CCN(C)CC3)c2)s1	17	·	6%	?	11%	?
CC(=O)N1C[C@@H](CO)[C@@H](N(C)C(=O)C(C)(C)C)C[C@H]1c1ccccc1	12	·	2%	-18%	-12%	-3%
CCN1CCN(C(=O)c2cnn(-c3ccc(F)cc3F)c2C2CCN(C(=O)OC(C)(C)C)CC2)CC1	·	-4%	-19%	-2%	0%	-2%
Cc1cc(C#N)c(C)n1-c1cc(S(=O)(=O)N2CCOCC2)ccc1N1CCCC1	-9	5%	-10%	16µM*	1%	15µM*
CC(SC#N)C(=O)C12CC3CC(CC(C3)C1)C2 (configuration not stated)	-96*	3%	-73%	7.3µM*	?	4.6µM*
CCOC(=O)C1CCN(CC(=O)Nc2ccc(OC)c(Cl)c2)CC1	0	-8%	-39%	-2%	0%	-3%
COc1ccc([N+](=O)[O-])c(S(=O)(=O)c2ccc(Cl)cc2)n1	-95*	12%	0.63µM*	1µM*	1.8µM*	0.65µM*
Cc1ccc(NC(=O)C2CCN(S(=O)(=O)c3c(C)noc3C)CC2)c(C)c1	·	-5%	1%	2%	?	-10%
Oc1ccc(NCc2cccs2)cc1	9	2%	-99%	?	?	13µM*
c1nc(N2CCOCC2)c2c3c(sc2n1)CCCC3	18	1%	1%	?	-1%	?
CCN1C(=O)[C@@H]2[C@@H](c3ccc(-c4ccc(Cl)c(Cl)c4)c(OC)c3)N3CCC[C@@]3(C(=O)OC)[C@@H]2C1=O	-18	7%	-22%	8.2µM*	?	9.2µM*
CCCCCCCCN1C(=O)[C@H](CC(=O)NCc2ccc(OC)c(OC)c2)C[C@@]2(C(=O)OCC)CCCC=C12	-77*	·	·	?	·	?
O=C(CSc1nc2ccccc2c(=O)[nH]1)Nc1ccc([N+](=O)[O-])cc1	1	0%	-62%	?	-14%	?
CC(C)N1CCc2c(sc(NC(=O)c3ccc(S(=O)(=O)N(C)C4CCCCC4)cc3)c2C(N)=O)C1	·	10%	-102%	?	?	18µM*
COc1ccc(S(=O)(=O)NCCc2nnc3ccc(SCC(=O)Nc4ccccc4C)nn23)cc1	·	3%	-25%	-8%	17%	-16%

Compound activity as filed in PubChem.
